Our source for the growth values is PubChem BioAssay (NCI).

The panel holds about 83,000 compounds, 20% with a hit somewhere; the sample as a whole holds those more often.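 The test compound was applied at a single concentration to cells in 96-well plates for 48 hours, and percent growth was recorded.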 A number with no mark means an inactive call. The source made the active and inactive calls. The calls were made as follows: active = growth percent below 10; inactive = the rest.

Test systems include NCI-H23 lung; NCI-H226 lung; NCI-H322M lung; HOP-62 NSCLC; NCI-H460 lung; 786-0 renal; DU-145 prostate; MDA-MB-231 breast; SF-268 CNS; M14 melanoma; SNB-19 CNS; U251 CNS; SN12C renal; UO-31 renal; SK-OV-3 ovarian; MDA-MB-435 melanoma; SW-620 colon; HCT-116 colon; KM12 colon; SF-539 CNS.
Test in all cases: NCI-60 one-dose screen, 48 h (100 = growth as untreated, 0 = no growth, -100 = all killed)
Conditions in all cases: 10 µM unless noted

Turning to `Cc1cc(CCl)c(C)cc1CCl`, the growth was 55.4% in the test on NCI-H23 lung; 83.3% in the test on NCI-H226 lung; 15% in the test with NCI-H322M lung; 15.3% in the test with HOP-62 NSCLC; 4.86% (active) with NCI-H460 lung; 36.9% in the test on 786-0 renal. Besides, the growth with DU-145 prostate is 1.11% (active); in the test with MDA-MB-231 breast it was 108%; in the test on SF-268 CNS, 41.9%; with M14 melanoma, 45.1%; with SNB-19 CNS, 51%; with U251 CNS it was 40.2%. The growth with SN12C renal is 30.9%; in the test with UO-31 renal, 33.9%; with SK-OV-3 ovarian it was 73.9%; in the test with MDA-MB-435 melanoma it was 76.5%; in the test with SW-620 colon it was 59.9%; in the test with HCT-116 colon it was 50.9%. Further, the growth in the test on KM12 colon was -43.7% (active).
Regarding `N#C[Se]CCN1C(=O)C2C(C1=O)[C@H]1C=C[C@@H]2S1` (some centres not stated), the growth was -11.7% (active) with NCI-H23 lung; -54.6% (active) with NCI-H226 lung; -1.58% (active) with NCI-H322M lung; -63.3% (active) in the test with HOP-62 NSCLC; 2.86% (active) with NCI-H460 lung; -30.5% (active) with 786-0 renal. Besides, the growth in the test with DU-145 prostate was -33.3% (active); with MDA-MB-231 breast it was -40.5% (active); in the test on SF-268 CNS, -45.2% (active); in the test on SF-539 CNS it was -70.5% (active); with M14 melanoma it was -13.6% (active); in the test on SNB-19 CNS it was -19.1% (active). In addition, the growth in the test with U251 CNS is -56.9% (active); in the test on SN12C renal it was -18.8% (active); in the test with UO-31 renal it was -90.7% (active); with SK-OV-3 ovarian it was 4.59% (active); with MDA-MB-435 melanoma, -39.2% (active); in the test with SW-620 colon it was 42.9%. Further, the growth with HCT-116 colon was -35.4% (active); with KM12 colon it was 15.2%.
As for `CC(=O)Nc1ccc(Cc2ccc(NC(C)=O)cc2)cc1`, the growth was 107% with NCI-H23 lung; 107% in the test with NCI-H226 lung; 108% with NCI-H322M lung; 94.1% in the test on HOP-62 NSCLC; 104% in the test with NCI-H460 lung; 101% in the test on 786-0 renal. Also, the growth in the test with DU-145 prostate is 130%; with MDA-MB-231 breast it was 105%; with SF-268 CNS, 117%; in the test on SF-539 CNS, 104%; in the test on M14 melanoma, 99.9%; with SNB-19 CNS it was 121%. The growth with U251 CNS was 101%; in the test on SN12C renal, 101%; with UO-31 renal, 78%; with MDA-MB-435 melanoma, 106%; in the test on SW-620 colon, 117%; in the test with HCT-116 colon, 94.9%. For the same molecule, the growth in the test with KM12 colon was 139%.
`CC(=O)[O][Hg][c]1ccccc1`: the growth in the test with NCI-H23 lung was -84.5% (active); with NCI-H226 lung, 81.9%; in the test with NCI-H322M lung, 40.1%; in the test on HOP-62 NSCLC, -87.9% (active); in the test with NCI-H460 lung, -52.1% (active); with 786-0 renal, -96.4% (active). The growth in the test on DU-145 prostate is -97.9% (active); with MDA-MB-231 breast it was -54.8% (active); with SF-268 CNS it was -86.4% (active); with SF-539 CNS, -53.6% (active); with M14 melanoma it was -90% (active); in the test on SNB-19 CNS, -26.6% (active). The growth in the test with SN12C renal is -90.5% (active); with UO-31 renal it was -94.2% (active); in the test with SK-OV-3 ovarian, -5.18% (active); with MDA-MB-435 melanoma it was -89.2% (active); in the test with SW-620 colon, -92.9% (active); in the test on HCT-116 colon, -88% (active). Further, in the test on KM12 colon, the growth was -95.3% (active).
As for `CC(C)(NC(=O)c1nn(CCCCCF)c2ccccc12)c1ccccc1`, the growth in the test on NCI-H23 lung was 101%; in the test on NCI-H226 lung, 80.2%; in the test on NCI-H322M lung, 105%; in the test with HOP-62 NSCLC, 94.2%; with NCI-H460 lung it was 102%; in the test with 786-0 renal it was 89.3%. For the same molecule, the growth with DU-145 prostate was 102%; in the test on MDA-MB-231 breast, 98.1%; in the test on SF-268 CNS, 96%; with SF-539 CNS, 100%; in the test with M14 melanoma, 85.5%; in the test with SNB-19 CNS, 106%. The growth in the test with U251 CNS is 84.4%; in the test with SN12C renal, 101%; in the test on UO-31 renal, 76.3%; in the test with SK-OV-3 ovarian, 87.8%; in the test with MDA-MB-435 melanoma, 103%; in the test with SW-620 colon, 102%. Also, the growth was 66.9% with HCT-116 colon and 107% in the test on KM12 colon.
With `C[C@]12CCc3sc(-c4ccc(Cl)cc4)nc3C1=CC[C@@H]1[C@@H]2CC[C@]2(C)C(=O)CC[C@@H]12`, the growth was 71.3% in the test with NCI-H23 lung; 84.3% in the test with NCI-H226 lung; 82.6% in the test on NCI-H322M lung; 66% in the test with HOP-62 NSCLC; 72.5% with NCI-H460 lung; 53.4% in the test with 786-0 renal. Further, the growth was 43.6% in the test on DU-145 prostate; 64.3% in the test on MDA-MB-231 breast; 64.4% with SF-268 CNS; 29.6% in the test on SF-539 CNS; 97.6% in the test with M14 melanoma; 56.2% in the test on SNB-19 CNS. Further, the growth with U251 CNS was 36.7%; in the test with SN12C renal, 65.9%; with UO-31 renal, 47.3%; in the test with SK-OV-3 ovarian, 79.2%; with MDA-MB-435 melanoma, 75.7%; in the test on SW-620 colon, 22.9%. In addition, the growth in the test on HCT-116 colon is 52.3%; with KM12 colon, 66.8%.
`CCOC(=O)Nc1cc(Cl)c([N+](=O)[O-])c(NC(=O)OCC)n1`: the growth in the test with NCI-H23 lung is 87.8%; with NCI-H226 lung, 100%; in the test with NCI-H322M lung, 97.1%; in the test on HOP-62 NSCLC, 126%; in the test with NCI-H460 lung it was 109%; with 786-0 renal it was 104%. Moreover, the growth in the test with DU-145 prostate is 107%; in the test with MDA-MB-231 breast, 108%; with SF-268 CNS it was 75.2%; in the test with SF-539 CNS, 107%; in the test on M14 melanoma it was 84.8%; in the test on SNB-19 CNS, 98.1%. The growth in the test with U251 CNS was 102%; in the test with SN12C renal, 96.5%; in the test with UO-31 renal, 99.5%; in the test on SK-OV-3 ovarian it was 103%; in the test on MDA-MB-435 melanoma it was 65.4%; in the test with SW-620 colon, 71.3%. In addition, the growth was 53.5% in the test on HCT-116 colon and 71.3% in the test with KM12 colon.
Take `Nc1ccc(N)c2c1Oc1ccccc1O2`: the growth with NCI-H23 lung is 85.7%; with NCI-H226 lung, 84.5%; in the test with NCI-H322M lung, 97.2%; in the test with HOP-62 NSCLC, 95.5%; in the test on NCI-H460 lung it was 117%; in the test on 786-0 renal, 93.2%. For the same molecule, the growth was 94.3% in the test with DU-145 prostate; 78.5% in the test on MDA-MB-231 breast; 105% in the test on SF-268 CNS; 89.1% in the test with SF-539 CNS; 101% in the test with M14 melanoma; 104% in the test with SNB-19 CNS. The growth in the test on U251 CNS was 94.3%; with SN12C renal it was 86.1%; in the test with UO-31 renal, 134%; in the test on SK-OV-3 ovarian, 94.6%; with MDA-MB-435 melanoma, 109%; in the test on SW-620 colon, 102%. The growth with HCT-116 colon is 95.7%; in the test with KM12 colon, 97.3%.
